Source: PubChem
The list is not random: actives were taken first. Their share in the collection is about 4.6%.
HSF1 activator: HSF-1 activators, primary screen, NIH3T3-HGL cells, MG132 stress, luminescence, single point | NIH3T3-HGL HSF-1 luciferase reporter, 8 h; 100% = twice DMSO control signal | activation, % at 9 µM | 300,000 compounds, 1.7% hits | AID 504408, 2011;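 active = mean replicate activation of at least 50% with a set share of replicates each reaching 50%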;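 note: 0% = median of the neutral control wells and 100% = twice that signal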
HSF1 inh: HSF1 inhibitors in luciferase reporter cells, primary screen, cell-based, NIH3T3, luminescence | NIH3T3-HGL HSE-luciferase, MG132-induced, luminescence 8 h; active compounds read low | activity change, negative = inhibition, % at 7.5 µM (by protocol) | 300,000 compounds, 0.77% hits | AID 2098, 2009;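 active = more than half of replicate wells show activity change below -50%, luminescence cut by over half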;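 note: luciferase reports HSF-1 transcriptional activity via heat shock element; 0% = median of DMSO wells and -100% = zero luminescence signal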
AHR activator: AHR activators, primary screen, cell-based, luminescence, luciferase reporter, human; AHR-responsive luciferase reporter cells; 320,000 compounds, 2.5% hits; AID 2796, 2010; activation, % at 5 µM; Aryl hydrocarbon receptor (Homo sapiens), P35869; in the data active = activation above about 47%;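 note: 0% = vehicle wells and 100% = reference agonist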
FXN GAA850 act: FXN promoter activators, primary screen, cell-based, luciferase luminescence, HEK293 lucGAA850; HEK293 lucGAA850 FXN promoter luciferase reporter, 24 h; percent of 10 µM SAHA response; activation, % at 6 µM; 360,000 compounds, 0.56% hits;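 active = activation above the average of all compounds screened plus 3 SD, cutoff fixed separately per campaign, cut at about 7.5% in these data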;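 note: 0% = DMSO wells and 100% = 10 µM SAHA wells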
GAA30 FXN cntr: GAA30 FXN promoter activators, confirmation, counter-screen for GAA850 frataxin promoter activator project, cell-based, luminescence, HEK293, lucGAA30, triplicate; shares compounds with FXN GAA850 act; HEK293 lucGAA30 FXN promoter luciferase, 24 h; DMSO = 0%, 5 µM ipriflavone = 100%; activation, % at 6 µM; 1,900 compounds, 66% hits; AID 588350, 2011;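 active = mean activation above the mean of solvent-only control wells plus 3 SD, cut at about 22% in these data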;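 note: counterscreen of GAA850 promoter hits where activity marks nonselective or luminescence artifacts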
GAA850 confirm: FXN GAA850 promoter activators in reporter cells, confirmation, cell-based, luminescence, HEK293 lucGAA850, triplicate; shares compounds with FXN GAA850 act; HEK293 lucGAA850 FXN promoter luciferase reporter, 24 h; 100% = activation by SAHA; activation, % at 6 µM; 1,900 compounds, 86% hits;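 active = mean activation above a set limit taken from the primary screen, cut at about 8% in these data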;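 note: 0% = DMSO wells and 100% = 10 µM SAHA wells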
Starred values were filed as active, the others as inactive.

`CCOC(=O)C1=C(C)NC2=C(C(=O)CCC2)C1c1cccs1` (stereo unspecified) gave HSF1 activator -16, HSF1 inh 7, AHR activator 1 and FXN GAA850 act -1.
Nc1ccc2nc(-c3ccccc3)c(-c3ccccc3)nc2c1 was read as HSF1 activator -4, HSF1 inh 1, AHR activator 8, FXN GAA850 act 14*, GAA30 FXN cntr -5 and GAA850 confirm 11*.
`Cc1cccc(C2CC(c3ccccc3)Nc3ncnn32)c1` (stereo unspecified) gave HSF1 activator -4, HSF1 inh -2, AHR activator 1, FXN GAA850 act 19*, GAA30 FXN cntr 10 and GAA850 confirm 9.6*.
Screening CCN1CCN(c2nc3ccccc3nc2C(C#N)S(=O)(=O)c2ccc(C)cc2)CC1 (stereo unspecified) returned HSF1 activator -7, HSF1 inh 3, AHR activator -1 and FXN GAA850 act -1.
Screening C=CCNC(=O)c1cc2c(=O)n3cccc(C)c3nc2s1 returned HSF1 activator 15, HSF1 inh 2, AHR activator 14 and FXN GAA850 act 1.
C=CCn1c(-c2cccs2)nc2nc3ccccc3nc21 was read as HSF1 activator 26, HSF1 inh -3, AHR activator 70*, FXN GAA850 act 8.1*, GAA30 FXN cntr 80* and GAA850 confirm 24*.
`COc1ccc(/C=N/NC(=O)c2cc(C34CC5CC(CC(C5)C3)C4)[nH]n2)cc1O` gave HSF1 activator -11, HSF1 inh -12, AHR activator 2 and FXN GAA850 act -1.
Screening COc1ccccc1-c1cc(C(=O)Nc2cccnc2Cl)no1 returned HSF1 activator 36, HSF1 inh 6, AHR activator -2 and FXN GAA850 act 0.
COc1ccc(C2=NN(C(=O)COC(=O)c3ccc(S(C)(=O)=O)c([N+](=O)[O-])c3)C(c3ccco3)C2)cc1 (stereo unspecified) was read as AHR activator 1, FXN GAA850 act 13*, GAA30 FXN cntr -30 and GAA850 confirm 19*.
Screening N#Cc1cc(Oc2cccc3cccnc23)c(-n2nnc3ccccc32)cc1C#N returned HSF1 activator 211*, HSF1 inh 183, AHR activator 22, FXN GAA850 act 7.7*, GAA30 FXN cntr -1 and GAA850 confirm 15*.
O=C(/C=C/c1ccc(O)c(O)c1)OCCc1ccccc1 was read as HSF1 activator 46, HSF1 inh 46, AHR activator 11, FXN GAA850 act 16*, GAA30 FXN cntr 31* and GAA850 confirm 23*.
Cc1nnc(SCC(=O)Nc2cccc(S(=O)(=O)N(C)c3ccccc3)c2)s1 was read as HSF1 activator 4, HSF1 inh 7, AHR activator -5 and FXN GAA850 act 2.
O=C(Nc1ccccc1N1CCOCC1)c1ccccc1NS(=O)(=O)c1ccc(F)cc1 was read as HSF1 activator 23, HSF1 inh -3, AHR activator 2 and FXN GAA850 act 0.
`O=[N+]([O-])c1ccc(F)cc1F` gave AHR activator -1 and FXN GAA850 act 0.
Screening N#Cc1ccsc1NC(=O)COC(=O)c1cc(Br)ccc1O returned HSF1 activator 22, HSF1 inh 19, AHR activator 6 and FXN GAA850 act 3.
CCC12C(=O)C(CC)(C(c3ccccc3)=C1c1ccccc1)[C@@H]1C(=O)N(c3ccccc3)C(=O)C12 (stereo partly specified) was read as HSF1 activator -5, HSF1 inh 4, AHR activator 2, FXN GAA850 act 11*, GAA30 FXN cntr 20 and GAA850 confirm 11*.
For CC(C)(C)NC(=O)C1CCN(S(=O)(=O)c2ccc(Br)cc2)CC1 the results were HSF1 activator -11, HSF1 inh -5, AHR activator 2 and FXN GAA850 act -2.
COc1ccc(Nc2nnc(-c3ccc(N4CCOCC4)c([N+](=O)[O-])c3)c3ccccc23)cc1 was read as FXN GAA850 act 0.
